ChEMBL document CHEMBL3988442, “University of Dundee, Small-Polar-MMV Screening Library” (2021)
About 440 (0.52%) of roughly 85,000 compounds showed an effect of 50% or more. Shown is part of a subset that was picked to be rich in strong results.

Assay: In vitro enzyme assay to detect hydrolysis of chlorophenol red-beta-D-[…] directly proportional to the number of Toxoplasma stably expressing beta-galactosidase
Type: functional, organism-based, Toxoplasma gondii
Design: scale not given: in the data most compounds retested in dose-response had high values

SMILES | Percent Effect (50 µM) | Percent Effect (10 µM)
Cn1cc(CN2CCn3cc(Cn4cccn4)nc3C2)cn1.O=C(O)C(F)(F)F |  | 96.45%
O=C(NCc1cccnc1)c1ccc(C(F)(F)F)nc1 | 2.561% | 
CN(C)S(=O)(=O)CCCN1CCC2(CCCNC2=O)C1 (stereo unspecified) | 25.69% | 
Cc1cc(C2CCCN2)no1 (stereo unspecified) | -6.252% | 
CCNC(C)(C)C(=O)N(C)Cc1ccc(OC)c(F)c1 | 94.51% | 
NS(=O)(=O)c1ccc2c(c1)N(CC(=O)NC1CC1)CC2 | 3.074% | 
CCn1cc(CN(C)S(=O)(=O)c2ccc(Cl)cc2)cn1 |  | 4.304%
Cc1csc(CCNC(=O)CSCC#N)n1 | -3.488% | 
C[C@H](N)c1ccc(Cl)s1 | 6.702% | 
COCC1CN(C(=O)Cc2cccs2)Cc2nnn(C)c21 (stereo unspecified) |  | 4.219%
CCOc1cc(CNCc2ccccn2)ccc1O | 12.08% | 
COC(=O)c1ccc(NS(=O)(=O)c2cnc(NC(C)=O)s2)cc1 |  | 53.94%
CCCNC(=O)c1ccc(CN2CCCC2)cc1 | 0.8478% | 
CCc1c(C)nc(-n2nc(C3CC3)cc2NC(C)=O)[nH]c1=O |  | -1.935%
Cc1cc(N2CCOC(CN(C)CC(N)=O)C2)ccn1 (stereo unspecified) | 2.869% | 
CNC(=O)C1CCCN(C(=O)Cc2ccc(F)cc2)C1 (stereo unspecified) | -18.03% | 
O=C(c1ccccc1-n1cccn1)N1CCSCC1 | 5.631% | 
N[C@H]1CC[C@@H](n2cc(Br)cn2)CC1 | 5.491% | 
CC(C)C(CC(=O)NCC(N)=O)c1ccccc1 (stereo unspecified) | 0.4392% | 
CC(=O)c1ccc(F)cc1NCC(=O)NC1CC1 | 5.192% | 
CN(C)CCNCC1CCOC(C)(C)C1 (stereo unspecified) |  | 12.77%
Cc1cc(C(=O)Nc2cnn(CC(F)(F)F)c2)nc(N2CCOCC2)n1 |  | 69.43%
Cc1[nH]c2ccccc2c1-c1ccnc(NCCN2CCCCC2)n1 |  | 28.85%
Cc1ccc(OCCN2CCOCC2)cc1 | -4.655% | 
CC(=O)Nc1ncc(S(=O)(=O)Nc2cccc(F)c2)s1 |  | 67.14%
NCc1cccc(CN2CCCC2=O)c1 | -4.942% | 

SMILES | Percent Effect (50 µM) | Percent Effect (10 µM)
CCCC(N)C(=O)N(C)Cc1cccc(N(C)C)c1 (stereo unspecified) | 89.59% | 
CCN1CC2(CC1=O)CN(Cc1ccncc1)CCN(C(=O)C(C)C)C2.O=C(O)C(F)(F)F.O=C(O)C(F)(F)F (stereo unspecified) |  | 78.24%
Cc1cc(NC(=O)COC(=O)c2cccc(F)c2)[nH]n1 | 3.257% | 
Cc1cc(=O)n2c3c(cc(S(=O)(=O)NC4CC4)cc13)CCC2 |  | 88.28%
Cc1nc(N2CCN(C(=O)C3CC3)CC2)c2c(n1)c(C)nn2C |  | 0.4782%
Nc1nc2c(s1)Cc1ccccc1-2 | -5.547% | 
CCn1c(SCC(N)=O)nnc1C(C)NC(=O)c1ccc(Cl)cc1 (stereo unspecified) |  | 74.14%
COc1cccc(N2Cc3nc(=O)[nH]n3C2=O)c1 |  | -7.908%
COc1c(C(=O)NCc2cnn(C)c2C)nnn1Cc1ccccc1 |  | 65.52%
COc1cc2cc(C(=O)O)n(C)c2c(OC)c1OC |  | -3.347%
CCNc1ncc2c(n1)CN(c1ccc(CC)cc1)C2=O |  | 62.15%
O=S(=O)(CCN1CCCC1)c1ccc(Cl)cc1 | 0.9615% | 
CCC(CNC(=O)c1ccoc1)N1CCCC1 (stereo unspecified) | 9.191% | 
N#CCCNC(=O)CN1CCCCC1 | -2.214% | 
Cc1ccc(CN(CCO)C(=O)c2cscn2)cc1 | -0.4723% | 
Cc1cc(C(=O)NCc2c(C)nn(C)c2C)nc(N2CCOCC2)n1 |  | 20.1%
CC(C(=O)N1CCOCC1)N1CCC(CO)CC1 (stereo unspecified) | -3.94% | 
NCc1cccc(CN2CCCC2)c1 | 60.68% | 
CCOc1cccc(OCCNCCN)c1 | 3.655% | 
CCC(OCCO)c1ccccc1 (stereo unspecified) | -3.537% | 
NCCNc1ccc2ccccc2n1 | -5.159% | 
CN(C)CC(=O)NC(C)(C(N)=O)c1cccc(Cl)c1 (stereo unspecified) | 2.258% | 
COCCC(=O)N(C)C(C)Cc1ncccc1C (stereo unspecified) | -3.603% | 
O=C(Nc1ccccn1)NC1CCN(c2ccccc2OC(F)F)C1 (stereo unspecified) |  | 20.62%
Cc1[nH]c2ccccc2c1-c1ccnc(N[C@@H](C)CO)n1 |  | 58.12%
CC(N)c1ccc(N2CCCCC2=O)cc1 (stereo unspecified) | 3.622% | 

SMILES | Percent Effect (50 µM) | Percent Effect (10 µM)
CCc1nc(NCc2ccccn2)c2c(n1)c(C)nn2C |  | 20.03%
COC(=O)N1CCC(Nc2nnc(C(F)(F)F)s2)CC1 | 9.072% | 
CC(O)c1c(F)cccc1-n1cncn1 (stereo unspecified) | -28.05% | 
O=C(NCCSC1CCCC1)c1cnccn1 |  | 0.9702%
CCN1CC2(CC1=O)CN(Cc1ccsc1)CCN(C(=O)C(C)C)C2.O=C(O)C(F)(F)F (stereo unspecified) |  | -7.478%
CN(C)CCNCCC(Cc1ccccc1)C1CCOC(C)(C)C1.O=C(O)C(=O)O (stereo unspecified) |  | 9.919%
CCN(CC)CCOC1CCNCC1 | -2.471% | 
Cc1ncc(CN2CCCC2)c2cc(C(=O)c3ccc(Br)cc3)oc12.Cl |  | 24.27%
O=C1CC[C@@H](CO)N1 | -0.2195% | 
CCNCCCC1CCNCC1 | 16.42% | 
O=C(NCCNc1ncccn1)C1CC(=O)N(Cc2ccccc2)C1 (stereo unspecified) |  | 14.32%
OCCCN(Cc1ccccc1)Cc1ccccn1 | -0.1376% | 
CC1CCN(CC(N)=O)CC1 | -12.83% | 
O=C(OCC(F)(F)F)c1cccnc1 | -11.21% | 
Cc1ccc(CN(CCCn2ccnc2)Cc2cc(F)ccc2F)s1.O=C(O)CC(O)(CC(=O)O)C(=O)O |  | 64.14%
CCOC(=O)NCc1nn(CCN2CCCC2)c(=O)c2ccccc12 |  | 7.365%
CN(C)C(=O)C1OCCc2ccccc21 (stereo unspecified) | -9.561% | 
CCCc1nc2c(c(C)c(C)n2Cc2cccnc2)c(N)c1CC |  | 33.67%
OC1(C2CCCCC2)CCNCC1 | 0.8115% | 
COc1c(CNC2(c3noc(C)n3)CCC2)c(C(C)C)nn1C.Cl |  | 11.38%
N#CCC(=O)Nc1ccccc1I | 0.5556% | 
CC(C)(C)NC(=O)CNC(C)(C)c1nccs1 | -6.241% | 
O=C(CCC1CCCCC1)NCc1c[nH]nn1 | 1.133% | 
c1cnc(-c2nn3c(CN4CCCCC4)nnc3s2)cn1 |  | 70.51%
CNC(=O)CSCc1ccc2ccccc2n1 | 15.55% | 
O=C(NCCCNCc1ccccc1)c1ccco1 | -4.419% | 

SMILES | Percent Effect (50 µM) | Percent Effect (10 µM)
O=C(O)C(F)(F)F.O=S(=O)(C1CC1)N1CCOCC2(CCN(c3ccccn3)C2)C1 (stereo unspecified) |  | -7.77%
COc1ccccc1NC(=O)CC#N | 50.64% | 
CCCNS(=O)(=O)c1cc2c3c(c1)c(C)cc(=O)n3CCC2 |  | -12.19%
NC(=O)CN1CCCN(C(=O)c2ccc(Br)o2)CC1 | -5.913% | 
Cc1csc(CN2CCC3(CC2)COC(COc2ccccn2)C3)n1 (stereo unspecified) |  | -8.461%
CCOC(=O)C(O)c1cc(Br)c2c(c1)OCO2 (stereo unspecified) | 60.1% | 
Cn1nccc1C(=O)NC1CCc2ccccc2OC1 (stereo unspecified) | 1.645% | 
OCCNc1nccc(-c2c[nH]nc2-c2ccncc2)n1 |  | -1.451%
Cc1nn(C)cc1-c1cc(C(F)(F)F)nc(NC2CCCCC2)n1 |  | 1.393%
Cc1nc2ccc(C(=O)N3CC(O)C3)cc2nc1C | -4.584% | 
O=C(NCC1CCOC1)c1ccoc1C(F)(F)F (stereo unspecified) | -4.875% | 
CC(C)(CC1CCCNC1)C(N)=O (stereo unspecified) | 7.36% | 
Cn1ccnc1CN1CCC(c2ccnc(-c3cccc(O)c3)c2)C1 (stereo unspecified) |  | 55.29%
c1ccc(Nc2nccs2)nc1 | -28.74% | 
CCn1ccnc1C1CCCN(CCC(N)=O)C1 (stereo unspecified) | 24% | 
CCN1CCN(CC(=O)Nc2ccc(OC)cc2)CC1 | 6.454% | 
Cc1cc(C)n(-c2cncc(NCCNC(=O)C3CCCC3)n2)n1 |  | -17.81%
Cc1nn(C)c2c(=O)n(Cc3ccc(C#N)cc3)nnc12 |  | 39.12%
NCc1nc(-c2ccccn2)no1 | -15.18% | 
Cc1cc(C(=O)Nc2ccc(OCC(N)=O)cc2)on1 | 12.73% | 
COc1ccc(OCCc2sc(C3(O)CCCNCC3)nc2C)cc1.Cl (stereo unspecified) |  | 31.45%
NCC(=O)Nc1ccccc1 | 0.1294% | 
COCCCOc1cc(C)ccc1CN | -20.96% | 
Nc1nnc(SCc2ccc(Cl)s2)[nH]1 | 56.64% | 
COc1ccccc1-c1ccccc1CC1(C(=O)O)CCNCC1 |  | 8.204%
Cc1nn(C)c2c(N3CCC(C)CC3)nc(C3CC3)nc12 |  | 6.306%

SMILES | Percent Effect (50 µM) | Percent Effect (10 µM)
CNc1ncc2c(n1)CN(C1CC(C)(C)NC(C)(C)C1)C2=O |  | -1.01%
Cc1oc(-c2ccoc2)nc1CN1CCC[C@H]1CO |  | 75.83%
O=C(c1ccc(Br)cn1)N1CCC(n2ccnn2)CC1 | 0.6699% | 
CC(C)NC(=O)CCN1CCC(CN2CCCC2)CC1 | 15.46% | 
Cn1nccc1C(N)=O | -25% | 
CC(C)[C@H](N)C(=O)N1CCC(C2CCOCC2)CC1 | 8.319% | 
CCC(C)Oc1ccc(CNCCNC(C)=O)cc1Cl (stereo unspecified) |  | 19.61%
O=C(NCCNc1ncccn1)C1CC(=O)N(Cc2ccccn2)C1 (stereo unspecified) |  | 66.32%
CNC(=O)CCSc1ccc2c(c1)OCCO2 | 0.7135% | 
Cc1ccccc1CC(=O)NCC(F)(F)F | -13.95% | 
Cc1ccc(CN2CCCn3c(nc(Cn4ccnc4)cc3=O)C2)o1 |  | 95.97%
CCN1CC2(CC1=O)CN(Cc1cnn(C)c1)CCN(C(=O)C(C)C)C2.O=C(O)C(F)(F)F (stereo unspecified) |  | -2.705%
C[C@@H]1CN(C(=O)c2csc(CN(C)C)n2)C[C@]1(C)O | 11.61% | 
COCc1ccc(C(=O)N2CCC(Oc3ccccc3)(C(=O)O)CC2)o1 |  | 0.5821%
CNCC(=O)Nc1cc(Cl)c(OCCOC)c(Cl)c1 | -0.6689% | 
CCOC(=O)C1(Cc2ccccc2-c2ccccc2OC)CCNCC1.Cl |  | 44.64%
Cc1cn2c(n1)C(CNCc1cccc3c1OCO3)CCC2 (stereo unspecified) |  | 1.818%
COCc1ccc(C(=O)N2CCN(CCS(C)(=O)=O)CC2)cc1 |  | -0.2262%
CCCn1ccnc1CNC(=O)CCNS(C)(=O)=O | -5.274% | 
CSCC(CCO)NC(=O)c1coc2ccccc12 (stereo unspecified) | -6.179% | 
CC(=O)Nc1ncc(S(=O)(=O)Nc2cccc(O)c2)s1 |  | 62.29%
CC1(C)CN(c2ccnc3ccccc23)CC[S+]1[O-] (stereo unspecified) | 6.751% | 
